KCNQ2 pot: potentiators of rat KCNQ2 potassium channel. Potassium voltage-gated channel subfamily KQT member 2 (Rattus norvegicus), O88943. CHO-K1 KCNQ2, FluxOR thallium flux fluorescence; active compounds read high. B-score at 10 µM. 310,000 compounds, 0.54% hits. AID 2239, 2010;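 active means fluorescence ratio B-score at least 3 SD of library B-scores, with initial fluorescence B-score within 3 of them, cut at about 5.3 in these data; same plate scores as AID 2156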;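 further: B-score of peak minus minimum over baseline fluorescence ratio after K+ and Tl+ stimulus; positive B-score means potentiation of KCNQ2 with more thallium influx and brighter signal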
KCNQ2 inh: rat KCNQ2 potassium channel inhibitors, primary screen, cell-based, CHO-K1, FluxOR thallium flux, B-score; Potassium voltage-gated channel subfamily KQT member 2 (Rattus norvegicus), O88943; 310,000 compounds, 1.1% hits; 20 min; active compounds read low; AID 2156, 2009; B-score at 10 µM;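 active means fluorescence ratio B-score at most minus 3 library SDs, with starting brightness B-score within 2 library SDs, cut at about -5.5 in these data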
Kir21 conf inh: mouse Kir2.1 channel blockers, retest, confirmation, cell-based, FluxOR thallium flux, duplicate; shares compounds with KCNQ2 pot; Kir2.1-expressing cells, FluxOR thallium flux fluorescence; active compounds read low; Tl flux remaining, % of negative control (active compounds read low), % at 10 µM; 2,300 compounds, 41% hits; AID 2032, 2009;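 active means Primary-screen hit whose thallium flux fell at least 3 control SD below untreated wells in both duplicates, with normal baseline fluorescence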;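 further: 0% = blank wells without stimulus and 100% = stimulated no-compound controls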
Target sequence (P35561 whole entry, looked up): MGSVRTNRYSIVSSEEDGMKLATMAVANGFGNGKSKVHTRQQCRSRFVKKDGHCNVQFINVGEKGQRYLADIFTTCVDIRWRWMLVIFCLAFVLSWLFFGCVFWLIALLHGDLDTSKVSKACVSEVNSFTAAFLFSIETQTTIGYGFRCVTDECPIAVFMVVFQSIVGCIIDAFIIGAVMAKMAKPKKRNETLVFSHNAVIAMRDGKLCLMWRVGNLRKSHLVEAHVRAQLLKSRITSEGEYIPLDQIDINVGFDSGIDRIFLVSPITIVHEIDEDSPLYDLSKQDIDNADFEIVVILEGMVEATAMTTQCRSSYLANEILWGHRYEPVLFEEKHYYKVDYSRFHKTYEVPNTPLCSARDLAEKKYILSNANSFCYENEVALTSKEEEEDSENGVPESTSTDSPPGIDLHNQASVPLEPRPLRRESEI
HEK293 Tl flux: parental HEK293 activity in Kir2.1 inhibitor counter-screen | shares compounds with KCNQ2 pot | FluxOR signal as % of negative control (100 = no effect), % at 10 µM | parental HEK293 cells, FluxOR thallium flux fluorescence; 0% = unstimulated blank wells | AID 2105 | 2,300 compounds, 19% hits;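 active means dye signal at least 3 control SD above or below untreated wells in both duplicates, raw fluorescence within 3, either direction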;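 further: percent is based on the flux ratio of peak minus minimum fluorescence over baseline F0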
CHO-K1 Tl ctr: nonspecific thallium flux increase in parental CHO-K1, confirmation, counter-screen for KCNQ2 potentiator project, cell-based, FluxOR thallium flux, duplicate; parental CHO-K1 cells, FluxOR thallium flux fluorescence; zero = vehicle mean+3SD, 100% = vehicle-minus-blank window; 1,200 compounds, 43% hits; activity increase over 3SD of controls, % at 10 µM; AID 2282, 2010; shares compounds with KCNQ2 pot;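 active means signal rise of at least 3 SD above the untreated control mean, in both duplicate wells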;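 further: counter screen of KCNQ2 potentiator hits so any rise reflects channel-independent effects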
KCNQ1 sel pot: human KCNQ1 channel potentiation off-target, confirmation, selectivity assay for KCNQ2 potentiator project, cell-based, CHO, FluxOR thallium flux; 1,200 compounds, 28% hits; CHO KCNQ1 stable, FluxOR thallium flux fluorescence; beyond 3SD, as % of vehicle-control signal; shares compounds with KCNQ2 pot; activation over 3SD threshold, % at 10 µM;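 active means fluorescence ratio rise of at least 3 SD of vehicle wells above their mean, in both replicate wells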;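 further: 0% = vehicle mean plus 3 SD and 100% = vehicle minus unstimulated blank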
KCNQ2 pot confirm: rat KCNQ2 channel potentiators, confirmation, cell-based, CHO, FluxOR thallium flux, duplicate; shares compounds with KCNQ2 pot; CHO-KCNQ2 cells, FluxOR thallium flux fluorescence; potentiation, less the hit threshold, % at 10 µM; 1,200 compounds, 68% hits;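 active means fluorescence ratio rising 3 SD or more over the vehicle control mean in both replicates, plus primary screen hit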;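 further: peak minus minimum thallium fluorescence divided by baseline after K/Tl stimulus; 0% = vehicle mean plus 3 SD and 100% = vehicle minus unstimulated blank difference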
Kir2-1 sel: mouse Kir2.1 channel activation off-target, confirmation, selectivity assay for KCNQ2 potentiator project, cell-based, HEK293, FluxOR thallium flux. 1,200 compounds, 2% hits. AID 2345, 2010. shares compounds with KCNQ2 pot. HEK293 Kir2.1, FluxOR thallium flux fluorescence. activity over 3SD threshold, % at 10 µM;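 active means fluorescence ratio rise of at least 3 SD above the vehicle-control mean, seen in both replicates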;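 further: 0% = vehicle mean plus 3 SD and 100% = vehicle minus no-stimulus blank window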
KCNQ2 W236L MoA: potentiators of retigabine-insensitive KCNQ2 W236L, mechanism study for KCNQ2 potentiator project, cell-based, rat KCNQ2 W236L, CHO, automated patch clamp; 940 compounds, 10% hits; automated patch clamp current; shares compounds with KCNQ2 pot; AID 2558, 2010; current increase over 3SD of negative controls (%), active compounds read high, % at 25 µM;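 active means current increase at least 3 SD of the untreated controls above them in both duplicate recordings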
* hit, by the source's call. Shown are actives, neighbours in structure and some others; about 1.6% of the full set was active somewhere.

`COc1ccc(CN2CCCC(C(=O)c3cccc(C(F)(F)F)c3)C2)cc1O` (stereo not drawn) gave KCNQ2 inh inactive, Kir21 conf inh 39.5%* and HEK293 Tl flux inactive.
`CCOc1cc(CNC(C)(C)CO)cc(Br)c1OCc1ccc(Cl)cc1Cl` gave KCNQ2 pot -7.69, KCNQ2 inh -7.69*, Kir21 conf inh 22.5%* and HEK293 Tl flux inactive.
For O=C(Nc1cccnc1)c1ccc(Cl)c(Cl)c1 the results were KCNQ2 pot 8.08*, KCNQ2 inh inactive, Kir21 conf inh inactive, HEK293 Tl flux inactive, CHO-K1 Tl ctr 18.0*, KCNQ1 sel pot -5.6, KCNQ2 pot confirm 21.0*, Kir2-1 sel -32.1 and KCNQ2 W236L MoA 10.8%*.
For COc1ccccc1N1CCN(C2CCCN(C(=O)Cn3cccn3)C2)CC1 (stereo not drawn) the results were KCNQ2 inh inactive.
CCOC(=O)c1c(NC(=O)C(NCCN(C)C)c2ccccc2)sc2c1CCCC2 (stereo not drawn) was read as KCNQ2 inh inactive, Kir21 conf inh 41.5%* and HEK293 Tl flux inactive.
`C=CCNCCOCCOc1ccc(Cl)cc1C(C)(C)C` gave KCNQ2 inh inactive.
Screening Cc1c(NC(=O)C(C)OC(=O)c2ccc(Br)o2)c(=O)n(-c2ccccc2)n1C (stereo not drawn) returned KCNQ2 pot 0.38 and KCNQ2 inh inactive.
Screening O=C(COC(=O)Cc1c[nH]c2ccccc12)NC1CCCCC1 returned KCNQ2 pot 0.06, KCNQ2 inh inactive, Kir21 conf inh 42.0%* and HEK293 Tl flux inactive.
Screening CCn1c(SCc2cccc(F)c2)nnc1-c1ccncc1 returned KCNQ2 pot 0.79 and KCNQ2 inh inactive.
Screening O=C(COc1ccc2c(c1)OCO2)Nc1ccccc1F returned KCNQ2 inh inactive.
For Cc1c(C(=O)N/N=C/c2cccnc2)sc(N)c1C#N the results were KCNQ2 pot 1.46 and KCNQ2 inh inactive.
CCNC1=C(Cl)C(=O)c2ccccc2C1=O was read as KCNQ2 pot 0.29 and KCNQ2 inh inactive.
For O=C(NC1CCCCCC1)C1Cc2ccccc2CN1C(=O)c1ccco1 (stereo not drawn) the results were KCNQ2 inh inactive.
For COc1ccc(C2N(C(=O)C(F)(F)F)C(C)CN2S(=O)(=O)c2ccc(C)cc2)cc1 (stereo not drawn) the results were KCNQ2 inh inactive.
Cc1cc(NC(=O)COC(=O)C2CCN(S(=O)(=O)c3ccccc3)CC2)c([N+](=O)[O-])cc1C was read as KCNQ2 inh inactive.

Source: PubChem
